The panel holds about 83,000 compounds, 20% with a hit somewhere; the sample as a whole holds those more often.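 Percent growth is the endpoint: 0 to 100 indicates growth inhibition (40 means 60% inhibition), 0 means no net growth, and negative values indicate cell death.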 Unmarked numbers belong to inactive results. Calls of active or inactive are those of the source. Rule for the calls: active = growth percent below 10; inactive = the rest.
System: HL-60(TB) leukemia
Experiment: NCI-60 one-dose screen, 48 h (100 = growth as untreated, 0 = no growth, -100 = all killed)
Details: 10 µM unless noted

Compound | growth
COc1ccc(Cn2cc3c(c2-c2cc(OC)c(OC)c(OC)c2)CCCc2cnoc2-3)cc1 | -5.47% (active)
COc1ccc(-c2nc(SCCC(C)C)nc(N/N=C\c3ccc(O)cc3)c2C#N)cc1 | 73.3%
CCc1ccc(NC(=O)N[C@@H](Cc2cccc(F)c2)C(=O)N[C@@H]2C(=O)N3CCC[C@H]3C(=O)N3CCCC[C@H]3C(=O)N[C@@H](C)C(=O)N3C[C@H](C)C[C@H]3C(=O)O[C@H]2C)c(F)c1 | 8.27% (active)
Cc1ccccc1NC(=O)/C=C/c1ccc(OCCOc2ccc3c(C)cc(=O)oc3c2)cc1 | 97.2%
CCN(CC)c1ccc(/C=N/NC(=O)c2ccc(S(N)(=O)=O)cc2)c(O)c1 | 1.26% (active)
CS(=O)(=O)c1ccc(-c2nc3ccccn3c2-c2nc3ccc([N+](=O)[O-])cc3[nH]2)cc1 | 95.7%
COC(=O)c1cccc(NC2=C(Cl)C(=O)C(C)=C(C)C2=O)c1 | 60.4%
c1cc(-c2nc3ccc4[nH]ncc4c3c3c2CCCC3)[nH]n1 | 80.8%
CCN(CC)CCN1C(=O)c2c(c3c4cccnc4[nH]c3c3ccc4ccccc4c23)C1=O | 56.2%
O=C(NNc1nc2cc(F)c(F)cc2n2cccc12)c1ncccn1 | 2.19% (active)
COc1ccc(N2C(=O)c3cc(Cl)ccc3NC2SCc2ccccc2)cc1 (centres undefined) | 114%
COc1ccccc1C(=O)Nc1cccc2c1C(=O)C(=O)C=C2 | 9.19% (active)
CCCCCCN1C=C/C(=C\C(=O)n2ccc3ccccc32)c2ccccc21 | 24.7%
CC(C)C(/C=C/c1[nH]ncc1-c1cc(Cl)ccc1O)N1CCOCC1 (centres undefined) | 93.5%
COc1ccc(/C(N)=N/C(N)=N/c2nc3ccccc3s2)cc1 | 108%
COc1ccc(/C=C(\C#N)C(=O)N2c3ccccc3Sc3ccc(SC)cc32)cc1F | 93.5%
Clc1ccc(-c2csc(Nc3cccc(Nc4csc(-c5ccc(Cl)cc5)n4)c3)n2)cc1 | 96.1%
C#CCOc1ccc(/C=N\Nc2nc(-c3ccc(C)cc3)cs2)cc1OC | 69.5%
O=C1c2c(c3c4cccnc4[nH]c3c3ccc4ccccc4c23)C(=O)N1CCN1CCCCC1 | 35.4%

Reference: PubChem BioAssay (NCI)
